Experimental data taken from PubChem BioAssay (NCI).
Compounds without any hit were thinned out: in the full panel of roughly 83,000, 20% have a hit.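 96-well plates, one dose, 48 hours. Percent growth reported; active if below 10.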 The source made the active and inactive calls.

What was measured:
Assay in all cases: NCI-60 one-dose screen, 48 h (100 = growth as untreated, 0 = no growth, -100 = all killed)
Conditions in all cases: 10 µM unless noted
NCI-H23 lung = system: NCI-H23 lung
NCI-H226 lung = system: NCI-H226 lung
NCI-H322M lung = system: NCI-H322M lung
HOP-62 NSCLC = system: HOP-62 NSCLC
NCI-H460 lung = system: NCI-H460 lung
HOP-92 NSCLC = system: HOP-92 NSCLC
NCI-H522 lung = system: NCI-H522 lung
A549/ATCC NSCLC = system: A549/ATCC NSCLC
786-0 renal = system: 786-0 renal
COLO 205 colon = system: COLO 205 colon
DU-145 prostate = system: DU-145 prostate
K-562 leukemia = system: K-562 leukemia
MALME-3M melanoma = system: MALME-3M melanoma
MDA-MB-231 breast = system: MDA-MB-231 breast
RXF 393 renal = system: RXF 393 renal
SF-268 CNS = system: SF-268 CNS
SF-295 CNS = system: SF-295 CNS
SF-539 CNS = system: SF-539 CNS
UACC-257 melanoma = system: UACC-257 melanoma
M14 melanoma = system: M14 melanoma

Measured: growth

O=C1Nc2cc(-c3ccc(NC(=O)c4ccccc4)cc3)ccc2/C1=C/c1ccc[nH]1
inactive: NCI-H23 lung 66.7% | NCI-H226 lung 90.6% | NCI-H322M lung 94.1% | HOP-62 NSCLC 104% | NCI-H460 lung 83.4% | HOP-92 NSCLC 115% | NCI-H522 lung 92.2% | A549/ATCC NSCLC 103% | 786-0 renal 107% | COLO 205 colon 118% | DU-145 prostate 98.9% | K-562 leukemia 95.1% | MALME-3M melanoma 102% | MDA-MB-231 breast 90% | RXF 393 renal 111% | SF-268 CNS 101% | SF-295 CNS 106% | SF-539 CNS 98% | UACC-257 melanoma 110% | M14 melanoma 105%

O=C(/C=C(O)/C=C/c1ccc(SC(F)(F)F)cc1)/C=C/c1ccc(SC(F)(F)F)cc1
inactive: NCI-H23 lung 83.2% | NCI-H226 lung 100% | NCI-H322M lung 102% | HOP-62 NSCLC 101% | NCI-H460 lung 91.1% | HOP-92 NSCLC 93% | NCI-H522 lung 93.7% | A549/ATCC NSCLC 95.4% | 786-0 renal 87.2% | COLO 205 colon 114% | DU-145 prostate 97.2% | K-562 leukemia 77.6% | MALME-3M melanoma 98.6% | MDA-MB-231 breast 99.8% | RXF 393 renal 104% | SF-268 CNS 86.3% | SF-295 CNS 97.5% | SF-539 CNS 106% | UACC-257 melanoma 104% | M14 melanoma 79.9%

O=C1c2ccc3c4c(ccc(c24)C(=O)N1CCCNCc1ccccc1)C(=O)N(CCCNCc1ccccc1)C3=O
active: NCI-H23 lung -72.9% | NCI-H226 lung -54.1% | NCI-H322M lung -37.8% | HOP-62 NSCLC -38.5% | NCI-H460 lung -73.1% | HOP-92 NSCLC -12.5% | NCI-H522 lung -91.2% | A549/ATCC NSCLC -91.1% | 786-0 renal -46.3% | COLO 205 colon -43.3% | DU-145 prostate -93.6% | K-562 leukemia -47.9% | MALME-3M melanoma -58.5% | MDA-MB-231 breast -8.41% | RXF 393 renal -88.8% | SF-268 CNS -71.4% | SF-295 CNS -39.7% | SF-539 CNS -69.6% | UACC-257 melanoma -95.2% | M14 melanoma -76%

O=C(CSc1nc2sc3c(c2c(=O)n1-c1ccc(Cl)cc1)CCCC3)Nc1nc(-c2cccc(Br)c2)cs1
inactive: NCI-H23 lung 56.9% | NCI-H226 lung 64% | NCI-H322M lung 87.8% | HOP-62 NSCLC 90.7% | NCI-H460 lung 94.7% | HOP-92 NSCLC 107% | NCI-H522 lung 69.8% | A549/ATCC NSCLC 70.4% | 786-0 renal 91.5% | COLO 205 colon 85.1% | DU-145 prostate 68.5% | K-562 leukemia 95.8% | MALME-3M melanoma 95.3% | MDA-MB-231 breast 80.7% | RXF 393 renal 99.5% | SF-268 CNS 69.6% | SF-295 CNS 42.4% | SF-539 CNS 97.3% | UACC-257 melanoma 99.3% | M14 melanoma 76.6%
